Results published in PubChem BioAssay AID1159580 (chemical genetic matrix, 2015).
Out of some 5,500 compounds screened, about 2,000 (36%) were called active. Roughly 18% stayed inconclusive and do not appear here. Rule as the data show it: active = normalized growth mostly below about 0.91 (no sharp cut-off); inconclusive = no clear call, values can overlap the other calls; inactive = mostly above about 0.92. The list shows a part of the results.

Assay: chemical genetic growth profiling, strain panel (AID 1159580);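 also: tested at 20 µM; growth read once vehicle control cultures reached saturation at 30 °C; 1 = growth at the plate median or of vehicle wells; lower values mean less growth of the strain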
Details: growth OD

Measured: normalized growth

Cc1ccnc(NS(=O)(=O)c2ccc(N)cc2)n1
inactive: S. cerevisiae deletion strains, locus YJR075W, strain HOC1, hits give low values 1.02 | S. cerevisiae deletion strains, locus YKL009W, strain mrt4, hits give low values 1.01 | S. cerevisiae deletion strains, locus YKL068W, hits give low values 1 | S. cerevisiae deletion strains, locus YKL085W, strain MDH1 (second series), hits give low values 1.01 | S. cerevisiae deletion strains, locus YKL085W, strain MDH1, hits give low values 1.01 | S. cerevisiae deletion strains, locus YKL160W, strain elf1, hits give low values 1.01 | S. cerevisiae deletion strains, locus YKL190W, strain CNB1, hits give low values 0.985 | S. cerevisiae deletion strains, locus YKR001C, strain vps1, hits give low values 1.02 | S. cerevisiae deletion strains, locus YKR026C, strain gcn3, hits give low values 1.01 | S. cerevisiae deletion strains, locus YKR091W, strain srl3, hits give low values 0.998 | S. cerevisiae deletion strains, locus YLL001W, strain dnm1, hits give low values 1.01 | S. cerevisiae deletion strains, locus YLL026W, hits give low values 1 | S. cerevisiae deletion strains, locus YLL041C, strain sdh2, hits give low values 1 | S. cerevisiae deletion strains, locus YLR027C, strain aat2, hits give low values 1 | S. cerevisiae deletion strains, locus YLR039C, strain RIC1, hits give low values 1.04 | S. cerevisiae deletion strains, locus YLR058C, strain SHM2, hits give low values 1.02 | S. cerevisiae deletion strains, locus YLR102C, strain apc9, hits give low values 1.01 | S. cerevisiae deletion strains, locus YLR113W, strain HOG1, hits give low values 0.984 | S. cerevisiae deletion strains, locus YLR221C, strain rsa3, hits give low values 0.98 | S. cerevisiae deletion strains, locus YLR258W, strain gsy2, hits give low values 0.975 | S. cerevisiae deletion strains, locus YLR262C, strain YPT6 (second series), hits give low values 1.04 | S. cerevisiae deletion strains, locus YLR262C, strain YPT6, hits give low values 1.05 | S. cerevisiae deletion strains, locus YLR268W, strain sec22, hits give low values 1.03 | S. cerevisiae deletion strains, locus YLR320W, strain mms22, hits give low values 0.961 | S. cerevisiae deletion strains, locus YLR330W, strain CHS5, hits give low values 1.01 | S. cerevisiae deletion strains, locus YLR342W, strain FKS1 (second series), hits give low values 1 | S. cerevisiae deletion strains, locus YLR342W, strain FKS1, hits give low values 1.01 | S. cerevisiae deletion strains, locus YLR357W, strain rsc2, hits give low values 1.04 | S. cerevisiae deletion strains, locus YLR370C, strain arc18, hits give low values 1 | S. cerevisiae deletion strains, locus YLR371W, strain rom2, hits give low values 1.01 | S. cerevisiae deletion strains, locus YLR384C, strain iki3, hits give low values 1.01 | S. cerevisiae deletion strains, locus YLR418C, strain cdc73, hits give low values 1.07 | S. cerevisiae deletion strains, locus YML016C, strain PPZ1, hits give low values 1.01 | S. cerevisiae deletion strains, locus YML032C, strain rad52, hits give low values 1.01 | S. cerevisiae deletion strains, locus YML120C, strain ndi1, hits give low values 1.02 | S. cerevisiae deletion strains, locus YML124C, strain tub3, hits give low values 1.01 | S. cerevisiae deletion strains, locus YMR058W, strain fet3, hits give low values 1 | S. cerevisiae deletion strains, locus YMR078C, strain ctf18, hits give low values 1.01 | S. cerevisiae deletion strains, locus YMR125W, strain sto1, hits give low values 0.995 | S. cerevisiae deletion strains, locus YMR129W, hits give low values 0.998 | S. cerevisiae deletion strains, locus YMR205C, strain PFK2, hits give low values 1.01 | S. cerevisiae deletion strains, locus YMR223W, strain ubp8, hits give low values 1 | S. cerevisiae deletion strains, locus YMR231W, strain pep5, hits give low values 1 | S. cerevisiae deletion strains, locus YMR263W, strain SAP30, hits give low values 0.996 | S. cerevisiae deletion strains, locus YMR307W, strain GAS1, hits give low values 1.01 | S. cerevisiae deletion strains, locus YNL067W, strain RPL9B, hits give low values 1.02 | S. cerevisiae deletion strains, locus YNL071W, strain lat1, hits give low values 0.987 | S. cerevisiae deletion strains, locus YNL128W, strain TEP1, hits give low values 1.02 | S. cerevisiae deletion strains, locus YNL153C, strain GIM3, hits give low values 1.01 | S. cerevisiae deletion strains, locus YNL183C, strain NPR1, hits give low values 0.972 | S. cerevisiae deletion strains, locus YNL209W, strain ssb2, hits give low values 0.982 | S. cerevisiae deletion strains, locus YNL233W, strain BNI4, hits give low values 1.01 | S. cerevisiae deletion strains, locus YNL248C, strain rpa49, hits give low values 1.01 | S. cerevisiae deletion strains, locus YNL250W, strain rad50, hits give low values 1.03 | S. cerevisiae deletion strains, locus YNL271C, strain bni1, hits give low values 1.02 | S. cerevisiae deletion strains, locus YNL298W, strain CLA4, hits give low values 1.02 | S. cerevisiae deletion strains, locus YNL307C, strain MCK1, hits give low values 1.02 | S. cerevisiae deletion strains, locus YNL322C, strain KRE1 (second series), hits give low values 0.998 | S. cerevisiae deletion strains, locus YNL322C, strain KRE1, hits give low values 1 | S. cerevisiae deletion strains, locus YNR049C, strain mso1, hits give low values 1.01 | S. cerevisiae deletion strains, locus YNR052C, strain pop2, hits give low values 1.03 | S. cerevisiae deletion strains, locus YOL006C, strain TOP1, hits give low values 1.03 | S. cerevisiae deletion strains, locus YOL012C, strain htz1 1.03 | S. cerevisiae deletion strains, locus YOL147C, strain pex11, hits give low values 1.02 | S. cerevisiae deletion strains, locus YOR001W, strain rrp6, hits give low values 1.01 | S. cerevisiae deletion strains, locus YOR061W, strain CKA2, hits give low values 1.01 | S. cerevisiae deletion strains, locus YOR069W, strain VPS5, hits give low values 1.01 | S. cerevisiae deletion strains, locus YOR070C, strain gyp1, hits give low values 0.989 | S. cerevisiae deletion strains, locus YOR080W, strain dia2, hits give low values 1.01 | S. cerevisiae deletion strains, locus YOR083W, strain WHI5, hits give low values 0.979 | S. cerevisiae deletion strains, locus YOR106W, strain vam3, hits give low values 0.975 | S. cerevisiae deletion strains, locus YOR136W, strain idh2, hits give low values 1.01 | S. cerevisiae deletion strains, locus YOR144C, strain elg1, hits give low values 1.02 | S. cerevisiae deletion strains, locus YOR184W, strain ser1, hits give low values 1.03 | S. cerevisiae deletion strains, locus YOR231W, strain MKK1, hits give low values 0.98 | S. cerevisiae deletion strains, locus YOR265W, strain rbl2, hits give low values 1.01 | S. cerevisiae deletion strains, locus YOR270C, strain vph1, hits give low values 1.04 | S. cerevisiae deletion strains, locus YOR290C, strain snf2, hits give low values 0.964 | S. cerevisiae deletion strains, locus YOR316C, strain cot1, hits give low values 1.01 | S. cerevisiae deletion strains, locus YPL051W, strain arl3, hits give low values 1.01 | S. cerevisiae deletion strains, locus YPL055C, strain LGE1, hits give low values 0.988 | S. cerevisiae deletion strains, locus YPL078C, strain atp4, hits give low values 1.03 | S. cerevisiae deletion strains, locus YPL106C, strain sse1, hits give low values 0.968 | S. cerevisiae deletion strains, locus YPL240C, strain hsp82, hits give low values 0.989 | S. cerevisiae deletion strains, locus YPL241C, strain CIN2, hits give low values 1.01 | S. cerevisiae deletion strains, locus YPL256C, strain CLN2, hits give low values 0.965 | S. cerevisiae deletion strains, locus YPR119W, strain clb2, hits give low values 1.01 | S. cerevisiae deletion strains, locus YPR141C, strain kar3, hits give low values 1.03 | S. cerevisiae deletion strains, locus YPR163C, strain tif3, hits give low values 1.03 | S. cerevisiae deletion strains, locus YPR167C, strain met16, hits give low values 1 | S. cerevisiae deletion strains, strain wtn01, hits give low values 1.02 | S. cerevisiae strains, strain wild type, hits give low values 0.999
